Measured values taken from PubChem BioAssay (Tox21).
Results filed as inconclusive are left out. The source made the active and inactive calls. Calls come from the whole dose curve; as a rule, active = well fitted activation curve with a large enough effect in the repeat runs; inconclusive = weak or mixed curves; inactive = no such curve, though single readings can be large or run the other way.

Experiment: qHTS assay for small molecules that induce genotoxicity in human embryonic kidney cells expressing luciferase-tagged ATAD5 (AID 651632); note: nearly all actives have a fitted effect of over 15% in size
Settings: HEK293T ATAD5-luciferase induction, 16 h; series mostly up to 83.3 µM; activation: at the top concentration
Excerpt: U.S. Tox21 Program National Center for Advancing Translational Sciences [NCATS] NIH Chemical Genomics Center [NCGC] U.S. Environmental Protection Agency [EPA] National Institutes of Environmental Health Sciences [NIEHS] National Toxicology Program [NTP] U.S. Food and Drug Administration [FDA] Tox21 Assay Overview: As cancer cells divide rapidly and during every cell division they need to duplicate their genome by DNA replication. The failure to do so results in the cancer cell death. Based on this concept, many chemotherapeutic agents were developed but have limitations such as low efficacy and severe side effects etc. A new cell based assay was developed to find the compounds that effectively block DNA replication either by directly damaging DNA or by inhibiting other cellular mechanisms. Enhanced Level of Genome Instability Gene 1 (ELG1; human ATAD5) protein levels increase in response to various types of DNA damage. Using a luciferase reporter-gene tagged with ATAD5, a cell-based assay [developed by Kyungjae Myung, NHGRI, NIH] was used to measure the induction of ATAD5 in human embryonic kidney cells (HEK293T). So, increase in luciferase activity can be used to identify the compounds that cause genetic stress.
Tox21 Assay Protocol Summary: For genotoxicity screening, 2,000 cells in 5 uL/well were dispensed into white, solid-bottom 1536-well plates using a Multidrop Combi (Thermo Scientific) dispenser. Following transfer of 23 nL compound or DMSO vehicle by a pin tool, the plates were incubated 16 hr at 37C and 5% CO2. 5 ul Amplite (AAT Bioquest, Inc.) was then added to each plate and following 30 min incubation at room temperature, luciferase activity was quantified on a ViewLux CCD-based plate reader.
% is set by controls: 0 for no effect and ±100 for the full control effect.

SMILES	activation	outcome
CC/C(C)=N\O[Si](C)(O/N=C(\C)CC)O/N=C(\C)CC	2.78% [at 95.3 µM] (inactive)	–
CCO	3.08% [at 95.3 µM] (inactive)	–
O=C(Cl)c1ccccc1[N+](=O)[O-]	-3.72% [at 95.3 µM] (inactive)	–
CCOC(CN1CCN(CC(C)C(=O)c2ccccc2)CC1)c1ccccc1 (stereo not given)	-7.53% (inactive)	–
OC[C@H]1O[C@@H](O[C@@H]2[C@@H](CO)O[C@](O)(CO)[C@H]2O)[C@H](O)[C@@H](O)[C@H]1O	0.542% (inactive)	–
CC(=O)CCc1ccc(OC(C)=O)cc1	1.92% (inactive)	–
CC(C)COC(=O)c1ccccc1	-3.26% (inactive)	–
Cc1ccnc(N)c1	-1.06% (inactive)	–
CC(N)CCCC(C)(C)O (stereo not given)	1.27% (inactive)	–
OC1OCCOC1O (stereo not given)	-1.22% (inactive)	–
COc1c2occc2c(OC)c2c(=O)cc(C)oc12	0.672% [at 39.1 µM] (inactive)	–
COC(=O)c1cc(Cl)cc(Cl)c1	1.74% (inactive)	–
COS(=O)(=O)O	0.841% (inactive)	–
COC(=O)CCCCC(=O)O	2.96% (inactive)	–
CCO[Si](CC)(OCC)OCC	1.39% (inactive)	–
CCCCC1CCC(O)CC1 (stereo not given)	1.89% (inactive)	–
C=CC(=O)OCC1CCCO1 (stereo not given)	-2.65% (inactive)	–
O=[N+]([O-])c1c(Cl)cc(Cl)cc1Cl	-4.44% (inactive)	–
C=Cc1ccc(C(C)(C)C)cc1	0.602% (inactive)	–
CC1=NN(c2ccc(S(=O)(=O)O)cc2)C(=O)C1	0.802% (inactive)	–

SMILES	activation	outcome
CCCCCCCCCCCCCCCCCCOCCO	-3.14% [at 39.1 µM] (inactive)	–
[O]=[Mo](=[O])=[O]	1.92% [at 39.1 µM] (inactive)	–
COc1ccc2c(c1)c1c3n2CCN(C)C3=NCC1	-0.457% (inactive)	–
CCCC(=O)OC/C=C(\C)CCC=C(C)C	2.29% (inactive)	–
CCOc1cccc(N)c1	-0.981% (inactive)	–
Cn1c(=O)c2c(ncn2CCO)n(C)c1=O	-2.81% (inactive)	–
CCCCCCCCCOC(=O)CCCCC(=O)OCCCCCCC	1.84% (inactive)	–
C=C(C)c1cccc(C(C)(C)N=C=O)c1	-3.38% (inactive)	–
CCNC(=O)NCc1cccc(Cl)c1	2.03% (inactive)	–
COc1nc(N)nc2nc[nH]c12	4.39% (inactive)	–
CC1=C(C(=O)O)N2C(=O)[C@@H](NC(=O)[C@H](N)C3=CCC=CC3)[C@H]2SC1	2.67% (inactive)	–
CC1(C)Oc2ccc(C#N)cc2[C@@H](N2CCCC2=O)[C@@H]1O	–	inactive
CO[Si](CCCn1c(=O)n(CCC[Si](OC)(OC)OC)c(=O)n(CCC[Si](OC)(OC)OC)c1=O)(OC)OC	-2.13% (inactive)	–
CC(=O)CCC1=C(C)CCCC1(C)C	1.2% (inactive)	–
CC1CCc2c(N3CCC(O)CC3)c(F)cc3c(=O)c(C(=O)O)cn1c23 (stereo not given)	1.19% (inactive)	–
O=C1OCCO1	-1.2% [at 95.3 µM] (inactive)	–
CC(=O)O[C@H]1C[C@@H]2CC[C@@]1(C)C2(C)C	2.53% (inactive)	–
CSc1cnccn1	-1.42% (inactive)	–
COP(=O)(O)OP(=O)(O)OC	1.7% (inactive)	–
CC(=O)O[C@@H]1CC2CCC1(C)C2(C)C (stereo not given in full)	–	inactive
